Most compounds without a hit are left out; they make up all but 4.5% or so of the library.
GRIN3A LBD mod – binders of NR3A ligand-binding domain, primary screen, biophysical, differential scanning fluorimetry, uHTS. Glutamate receptor ionotropic, NMDA 3A (GRIN3A) ligand-binding domain. NR3A LBD differential scanning fluorimetry, Tm shift; 0% = protein alone, 100% = glycine-bound protein. Tm shift relative to glycine control, % at 25 µM. 340,000 tested, 2.5% active;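 active = melting temperature shift of at least 10% of the positive control shift, at one fixed dose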
TPT1 inh – Candida albicans TPT1 enzyme inhibitors, primary screen, biochemical, fluorescence polarization | tRNA 2'-phosphotransferase TPT1 (Candida albicans SC5314) | recombinant caTPT1, FP RNA substrate dephosphorylation | inhibition, % at 5 µM | 300,000 tested, 0.81% active | AID 1962, 2009;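 active = inhibition above the mean of all tested compounds plus 3 SD, set per screening campaign, cut at about 24% in these data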;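 also: plate controls were DMSO alone for no effect and ferristatin control at 100 nM for full effect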
dFosB act – activators of delta FosB homodimer, primary screen, biochemical, fluorescence polarization, TAMRA-CDK5 oligo, single point; 340,000 tested, 0.99% active; purified delta FosB; percent of positive-control signal above neutral wells; AID 493131, 2011; activation, % at 25 µM; Protein FosB (Mus musculus), P13346;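 active = mean activation above about 17%, with every replicate also reaching it, limit read from the data, passing the limit was not always enough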
ZTA DNA inh – ZTA (EBV) inhibition in EBNA-1 counter-screen; 320,000 tested, 0.15% active; ZTA-DNA binding, fluorescence polarization; inhibition, % at 11 µM; P03206; in the data active = inhibition above about 33%
Rpn11 inh – Rpn11 (PSMD14) deubiquitinase inhibitors, primary screen, biochemical, fluorescence polarization, uHTS. inhibition, % at 20 µM. 360,000 tested, 0.59% active. AID 588493, 2011. human 26S proteasome, Ub4-pepOG fluorescence polarization; 20S core pre-blocked with epoxomicin;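 active = inhibition at 20 µM, scaled to each plate's controls, above about 33%, limit read from the data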
Target sequence (O00487 whole entry, looked up): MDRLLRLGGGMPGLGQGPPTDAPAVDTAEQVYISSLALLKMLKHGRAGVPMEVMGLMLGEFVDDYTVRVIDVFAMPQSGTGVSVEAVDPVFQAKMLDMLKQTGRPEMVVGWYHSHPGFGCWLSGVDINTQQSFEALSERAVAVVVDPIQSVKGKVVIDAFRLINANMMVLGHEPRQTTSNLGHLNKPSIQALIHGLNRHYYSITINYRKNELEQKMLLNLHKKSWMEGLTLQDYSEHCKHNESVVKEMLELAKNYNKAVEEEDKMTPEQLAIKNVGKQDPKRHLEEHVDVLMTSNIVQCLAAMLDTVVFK
EBNA-1 inhibitor – EBNA-1 DNA-binding inhibitors, primary screen, biochemical, fluorescence polarization; inhibition, % at 14.8 µM; 300,000 tested, 0.34% active; in the data active = inhibition above about 28%
* marks the source's active call; other numbers are inactive results; . = not tested or not shown; ! = a repeat was not active.

SMILES | GRIN3A LBD mod | TPT1 inh | dFosB act | ZTA DNA inh | Rpn11 inh | EBNA-1 inhibitor
COc1ccc(-c2cn[nH]c2-c2ccc(OCc3ccccc3)cc2O)cc1 | 12.1* | -2.2 | -5.7 | -4.1 | -6.9 | -10.1
O=C(Nc1nnc(Cc2ccc(Cl)cc2)s1)c1cccs1 | 12.3* | 1.1 | -7.2 | -9.4 | 1.0 | -10.5
Oc1ccc(-c2nccc(-c3ccc(Br)cc3)n2)cc1 | 37.0* | -0.5 | -7.0 | -4.9 | 5.5 | -1.4
COc1ccc(/C=C/C(=O)c2ccc(OC)cc2OC)cc1 | -0.7 | -2.4 | -0.3 | 5.8 | -1.6 | -4.3
O=C(O)CCn1cc(/C=C2/NC(=S)N(c3ccccc3)C2=O)c(-c2ccccc2)n1 | 0.5 | 1.1 | 2.7 | -15.6 | -5.1 | -7.7
O=C1[C@H]2[C@@H](c3ccc(Cl)cc3)N3C(=O)N(c4cccc(F)c4)C(=O)[C@@]3(Cc3ccc(Cl)cc3)[C@H]2C(=O)N1C1CCCCC1 | 13.8* | -0.4 | 8.6 | -26.2 | 6.8 | 7.5
C=CCn1c(Cc2cccs2)nnc1SCC(=O)c1ccc(F)cc1 | -0.3 | -0.4 | -2.8 | 9.1 | 0.5 | -4.3
O=C(Nc1ccc(Cl)c(Cl)c1)Oc1ccc(NC(=O)c2ccco2)cc1 | 26.7* | -2.5 | 11.9 | -0.9 | -1.8 | -1.1
Cc1ccccc1-c1nc(-c2ccc(NC(=O)c3cccs3)cc2)no1 | 42.4* | -0.3 | -1.0 | 3.8 | 4.0 | 9.2
CC(OC(=O)/C(C#N)=C/c1ccc(N(C)C)cc1)C(=O)NCc1ccco1 (stereo unspecified) | . | -29.2 | -70.2 | 1.3 | 14.6 | 10.6
O=C(Nc1cccc([N+](=O)[O-])c1)Nc1ccc2c(c1)CCC2 | 33.6* | -0.9 | 3.6 | -10.8 | 0.5 | 12.4
N=C1S/C(=C\c2ccccc2)C(=O)N1c1ccc(F)cc1 | 5.4 | -1.8 | 3.5 | -14.5 | 1.4 | -2.4
O=C(Oc1cc(Cl)ccc1Cl)c1ccc(N2CCOCC2)c([N+](=O)[O-])c1 | 2.5 | -1.0 | -5.2 | -5.4 | 4.2 | 5.5
COC(=O)c1cc(S(=O)(=O)Nc2nn(C)c3ccccc23)oc1C | 11.0* | -0.7 | -8.0 | -5.4 | -2.8 | 2.1
CCOC(=O)c1ccc(NC(=S)Nc2ccc(Br)cc2N)cc1 | 22.6* | 1.2 | 3.4 | -20.5 | -3.5 | 3.9
CC(C)NC(=O)Nc1ccc2c(c1)C(=O)N([C@H](C)CO)C[C@H](C)[C@@H](CN(C)Cc1ccc(C(F)(F)F)cc1)OCCCC[C@H](C)O2 | . | . | . | . | -6.7 | .
COc1ccc2ccccc2c1/C=N/NC(=O)c1ccccc1F | 1.9 | -0.9 | -5.8 | -0.5 | -6.5 | 1.9
CSc1ccc2c(c1)C(N1CCN(C)CC1)Cc1ccccc1S2 (stereo unspecified) | -3.0 | 1.9 | 19.0*! | 7.8 | -18.1 | -5.9
Oc1ccc(-c2[nH]ncc2-c2ccc(Cl)cc2)c(O)c1 | 12.3* | 0.4 | -6.9 | -19.1 | 4.1 | 0.5
Cc1cccc(N2C(S)=C(C#N)C(=O)NC23CCCCC3)c1 | 16.3* | -0.9 | -2.4 | -3.1 | -1.0 | -3.6
COc1ccc(NC(=O)NNC(=O)COc2ccc3cc(Br)ccc3c2)c(OC)c1 | 0.1 | -6.3 | 82.2* | -6.6 | -4.6 | 1.7
CCOc1ccc2nc(NS(=O)(=O)c3ccc4c(c3)n(C)c(=O)n4C)sc2c1 | 29.0* | 2.5 | -8.4 | -8.8 | -1.4 | 2.9
CC(=O)Nc1nc2c(ccc3ccccc32)s1 | -0.9 | 0.5 | 3.0 | 7.3 | -6.7 | -13.2
O=[N+]([O-])C(=C1Nc2ccccc2N1)/C(Cl)=C(/Cl)Br | 0.7 | 0.8 | 2.0 | 6.0 | -10.5 | 5.9
O=C(N/N=C/c1cc2c(cc1Br)OCO2)c1cc2ccccc2o1 | 13.2* | 0.7 | -7.3 | 10.3 | 6.1 | 5.5
CN(C)Cc1c(C(=O)N/N=C/c2ccc(OCc3ccc(F)cc3)cc2)nnn1-c1nonc1N | 7.4 | -2.4 | -8.8 | -11.5 | -5.0 | -12.4

Source: PubChem BioAssay (several laboratories)
